# Measured values reported in PubChem BioAssay (NCI).
# The panel holds about 79,000 compounds, 15% with a hit somewhere; the sample as a whole holds those more often. A number with no mark means an inactive call. Activity calls are given as the source filed them. Cut-off read from the data, not from the text of the source: active = growth inhibition above about 70%; inactive = the rest. Where a SMILES comes first, the peptide text is derived from it. [ ]: non-standard residue; d: D form. Nva = CCC[CH](N)C(=O)O
# Experiment: NCI Yeast Anticancer Drug Screen. Data for the mec2-1 strain (AID 157)
# Details: S. cerevisiae mec2-1 strain, at 50.0 µM, hits give high values
# Procedure, shortened: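 Yeast mec2-1 mutant treated with compound. Readout: growth inhibition vs vehicle controls.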
row,Structure (SMILES),growth inhibition
1,O=[N+]([O-])c1ccc(-c2ccc(-c3csc(Nc4ccccc4)n3)o2)cc1,93.4% (active)
2,C1=C(C2=C[P+](c3ccccc3)(c3ccccc3)C=C(c3ccccc3)O2)OC(c2ccccc2)=C[P+]1(c1ccccc1)c1ccccc1,-7.05%
3,Cc1ccc(C2C(O)=C(c3ccccc3)Sc3ccc(C)cc32)cc1 (stereo not given),2.45%
4,CCc1n[nH]c(CC)c1CCCCCCOc1ccc(OC)cc1Cl,92.4% (active)
5,C=C1CC[C@H]2C(C)=CC[C@@H]3[C@H](OC(=O)[C@H]3CN3CCN(c4ccc(C)c([N+](=O)[O-])c4)CC3)[C@@H]12,66.2%
6,C(CCCCCN1CCCCC1)CCCCN1CCCCC1,5.4%
7,CN(Cc1cnc2nc(N)nc(N)c2n1)c1ccc(C(=O)NC(CCC(=O)O)C(=O)O)cc1C(F)(F)F (stereo not given),50%
8,CC(C(=O)O)C(N)C(=O)O (stereo not given),99.6% (active)
9,CCCCCCCCCCN(CCCCCCCCCC)C1CC(OC2CC(O)(C(O)CO)Cc3c(O)c4c(c(O)c32)C(=O)c2c(OC)cccc2C4=O)OC(C)C1O (stereo not given),93.5% (active)
10,COc1ccc(OCC(O)CN2CCN(c3cccc(Cl)c3)CC2)cc1 (stereo not given),37.6%
11,O=C(O)c1ccccc1C(=O)c1ccc2c(c1)Cc1ccccc1-2,41.3%
12,Cc1cc(C2c3ccccc3-c3ccccc32)cc(C)c1O,98.6% (active)
13,CC(C)(C)c1cc(Cl)c(O)c(Cc2cc(C(C)(C)C)cc(Cl)c2O)c1,72.2% (active)
14,COc1cccc(/C=C/C(C)=O)c1OC,13.9%
15,Cc1nc2c(cnn2C)cc1CCc1ccccc1,3.9%
16,O=C1C(C(O)(C(F)(F)Cl)C(F)(F)Cl)CCCC1C(O)(C(F)(F)Cl)C(F)(F)Cl (stereo not given),99.7% (active)
17,C=CCNCCC1CCCCCC1,97.5% (active)
18,CCCC(N)C(=O)NC(C(=O)O)C(C)C (stereo not given) (H-[Nva]-Val-OH; configuration not given here),51.9%
19,Cc1cc(N)c2cc(NC(=O)Nc3ccc4nc(C)cc(N)c4c3)ccc2n1,99% (active)
20,COc1ccc(N=Cc2ccccc2O)cc1,-8%

row,Structure (SMILES),growth inhibition
1,Cc1cc(Br)c2ccccc2c1N,54.2%
2,c1ccc(-c2cc(Nc3ccc4c(c3)OCO4)c3cc(C4CCCCC4)ccc3n2)cc1,83.9% (active)
3,CCCCCCCCc1cc[n+](C2=C([O-])c3ccccc3C(=O)C2=O)cc1,98.2% (active)
4,CCCCCCCCCCCc1nnc(N)o1,96.2% (active)
5,O=C1OC(OCC#CCOC2OC(=O)C(Cl)=C2Cl)C(Cl)=C1Cl (stereo not given),99.7% (active)
6,O=S(=O)(O)CC[S][Sn]([S]CCS(=O)(=O)O)([c]1ccccc1)[c]1ccccc1 (tested in a mixture with another compound),83.2% (active)
7,CC(C)NC(=O)OCCS(=O)c1c(Cl)c(Cl)nn1C (stereo not given),99.2% (active)
8,CN1N=C2c3ccccc3CC[C@H]2C1c1cccc(O)c1 (stereo not given in full),23.4%
9,O=C1CSC(=S)N1/N=C/c1ccc(Cl)c([N+](=O)[O-])c1,52.1%
10,O=C(O)CCCCCCCCC(=O)CCl,99.5% (active)
11,O=C(NC1CCN(Cc2ccccc2)CC1)c1ccccc1I,39.9%
12,Cc1ccc(Nc2nc3c(s2)C(=O)c2ccccc2C3=O)cc1,98.8% (active)
13,O=C(/C=C/c1ccccc1)c1cc2c(cc1O)OCO2,-3.2%
14,O=[N+]([O-])c1ccc(Sc2ccc([N+](=O)[O-])o2)o1,99.5% (active)
15,CCCCCCCCN(CCCCCCCC)CC(O)c1cc(OCC)nc2ccccc12 (stereo not given),97.7% (active)
16,CC(O)CCc1nc2ccccc2[nH]1 (stereo not given),3.15%
17,CCCCCCCCCCCCCCCCSC(=NC)NC,99.2% (active)
18,O=C(O)CCC(O)=C1S(=O)(=O)OCCOS1(=O)=O,4.25%
19,CCCCCCCCCCCCCCCCN,99.4% (active)
20,COC1=C(Br)C(=O)N/C1=C(\OC)c1ccccc1,-8.9%

# Experiment: NCI Yeast Anticancer Drug Screen. Data for the sgs1 mgt1 strain (AID 161);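 note: 0% = growth of cultures given vehicle only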
# Details: S. cerevisiae sgs1 mgt1 strain, at 5.0 µM (retest, dose inferred, filed as 0.5), hits give high values
# Procedure, shortened: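 Inhibition of yeast growth, normalised to vehicle-treated controls, is reported for a strain bearing genetic alterations in DNA damage repair.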
row,Structure (SMILES),growth inhibition
1,O=[N+]([O-])c1ccc(-c2ccc(-c3csc(Nc4ccccc4)n3)o2)cc1,44%
2,C1=C(C2=C[P+](c3ccccc3)(c3ccccc3)C=C(c3ccccc3)O2)OC(c2ccccc2)=C[P+]1(c1ccccc1)c1ccccc1,5%
3,Cc1ccc(C2C(O)=C(c3ccccc3)Sc3ccc(C)cc32)cc1 (stereo not given),5%
4,CCc1n[nH]c(CC)c1CCCCCCOc1ccc(OC)cc1Cl,-3%
5,C=C1CC[C@H]2C(C)=CC[C@@H]3[C@H](OC(=O)[C@H]3CN3CCN(c4ccc(C)c([N+](=O)[O-])c4)CC3)[C@@H]12,52%
6,C(CCCCCN1CCCCC1)CCCCN1CCCCC1,3%
7,CN(Cc1cnc2nc(N)nc(N)c2n1)c1ccc(C(=O)NC(CCC(=O)O)C(=O)O)cc1C(F)(F)F (stereo not given),-12%
8,CC(C(=O)O)C(N)C(=O)O (stereo not given),-2%
9,CCCCCCCCCCN(CCCCCCCCCC)C1CC(OC2CC(O)(C(O)CO)Cc3c(O)c4c(c(O)c32)C(=O)c2c(OC)cccc2C4=O)OC(C)C1O (stereo not given),10%
10,COc1ccc(OCC(O)CN2CCN(c3cccc(Cl)c3)CC2)cc1 (stereo not given),1%
11,O=C(O)c1ccccc1C(=O)c1ccc2c(c1)Cc1ccccc1-2,-4%
12,Cc1cc(C2c3ccccc3-c3ccccc32)cc(C)c1O,4%
13,CC(C)(C)c1cc(Cl)c(O)c(Cc2cc(C(C)(C)C)cc(Cl)c2O)c1,-4%
14,COc1cccc(/C=C/C(C)=O)c1OC,-1%
15,Cc1nc2c(cnn2C)cc1CCc1ccccc1,5%
16,O=C1C(C(O)(C(F)(F)Cl)C(F)(F)Cl)CCCC1C(O)(C(F)(F)Cl)C(F)(F)Cl (stereo not given),95% (active)
17,C=CCNCCC1CCCCCC1,7%
18,CCCC(N)C(=O)NC(C(=O)O)C(C)C (stereo not given) (H-[Nva]-Val-OH; configuration not given here),1%
19,Cc1cc(N)c2cc(NC(=O)Nc3ccc4nc(C)cc(N)c4c3)ccc2n1,99% (active)
20,COc1ccc(N=Cc2ccccc2O)cc1,-8%

row,Structure (SMILES),growth inhibition
1,Cc1cc(Br)c2ccccc2c1N,0%
2,c1ccc(-c2cc(Nc3ccc4c(c3)OCO4)c3cc(C4CCCCC4)ccc3n2)cc1,27%
3,CCCCCCCCc1cc[n+](C2=C([O-])c3ccccc3C(=O)C2=O)cc1,100% (active)
4,CCCCCCCCCCCc1nnc(N)o1,1%
5,O=C1OC(OCC#CCOC2OC(=O)C(Cl)=C2Cl)C(Cl)=C1Cl (stereo not given),46%
6,O=S(=O)(O)CC[S][Sn]([S]CCS(=O)(=O)O)([c]1ccccc1)[c]1ccccc1 (tested in a mixture with another compound),92% (active)
7,CC(C)NC(=O)OCCS(=O)c1c(Cl)c(Cl)nn1C (stereo not given),-5%
8,CN1N=C2c3ccccc3CC[C@H]2C1c1cccc(O)c1 (stereo not given in full),-16%
9,O=C1CSC(=S)N1/N=C/c1ccc(Cl)c([N+](=O)[O-])c1,2%
10,O=C(O)CCCCCCCCC(=O)CCl,29%
11,O=C(NC1CCN(Cc2ccccc2)CC1)c1ccccc1I,80% (active)
12,Cc1ccc(Nc2nc3c(s2)C(=O)c2ccccc2C3=O)cc1,34%
13,O=C(/C=C/c1ccccc1)c1cc2c(cc1O)OCO2,-16%
14,O=[N+]([O-])c1ccc(Sc2ccc([N+](=O)[O-])o2)o1,97% (active)
15,CCCCCCCCN(CCCCCCCC)CC(O)c1cc(OCC)nc2ccccc12 (stereo not given),4%
16,CC(O)CCc1nc2ccccc2[nH]1 (stereo not given),-1%
17,CCCCCCCCCCCCCCCCSC(=NC)NC,98% (active)
18,O=C(O)CCC(O)=C1S(=O)(=O)OCCOS1(=O)=O,-16%
19,CCCCCCCCCCCCCCCCN,99% (active)
20,COC1=C(Br)C(=O)N/C1=C(\OC)c1ccccc1,6%
